Consider 39 compounds from PubChem BioAssay (NCI).

This is part of a sample that, as a whole, favours compounds with a hit. Of some 79,000 tested, about 15% had one in any assay. The source made the active and inactive calls. Rule as the data show it: active = growth inhibition above about 70%; inactive = the rest.

The experiment is described as follows: NCI Yeast Anticancer Drug Screen. Data for the mlh1 rad18 strain (AID 175). The note with it: S. cerevisiae mlh1 rad18 strain growth inhibition; at 50.0 µM; active compounds read high. The essentials: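 A repair-deficient yeast strain is exposed to test compound, and growth is scored relative to vehicle-treated controls.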
Regarding `CNS(=O)(=O)c1ccccc1C=C(c1ccccc1)c1ccccc1`, the growth inhibition is 94.1% (active).

Take `CC(C)c1cc(C(C)C)c(Cl)c(Cl)c1O` (tested in a mixture with another compound): the growth inhibition is 84.5% (active).

For the compound `Nc1cccc2cccnc12`, the growth inhibition was 91% (active).

Consider `C[n+]1c(/C=C/c2ccc(N3CCCC3)cc2)sc2ccccc21`, for which the growth inhibition was 98.8% (active).

Turning to `Nc1cn(C2OC(CC(c3ccccc3)(c3ccccc3)c3ccccc3)C(O)C2O)c(=O)[nH]c1=O` (centres undefined), the growth inhibition was 34.6% (inactive).

For the compound `c1ccc(Cn2nnc(-c3ccccc3)c2-c2ccccc2)cc1`, the growth inhibition is 87.5% (active).

In the case of `CCCCCC(CCCCC)OC(=O)CCN(CCCCC)CCCCC`, the growth inhibition is 68.9% (inactive).

Regarding `C=CCC1(OC(C)=O)CC2C(=O)C(=O)C(C1)N2OC(=O)c1ccccc1` (centres undefined), the growth inhibition was 98.7% (active).

Regarding `C=CS(=O)(=O)c1ccc([N+](=O)[O-])cc1`, the growth inhibition is 99.2% (active).

Take `Cc1ccc(S(=O)(=O)Oc2ccc(C(C)(C)C)cc2Cl)cc1`: the growth inhibition was 14.4% (inactive).

As for `O=C(CCl)N1CCN(C(c2ccccc2)c2ccccc2)CC1`, the growth inhibition is 97.5% (active).

Regarding `Oc1ccc2ccccc2c1.[Cu+2]`, the growth inhibition is 98% (active).

On to `NS(=O)(=O)c1ccc(NC(=O)Cc2nc3ccccc3s2)cc1`, for which the growth inhibition is 91.2% (active).

Take `O=C(COc1ccc(Cl)cc1)OCCO`: the growth inhibition is -25.6% (inactive).

For the compound `NC(=Nc1ccccc1)SCc1ccc([N+](=O)[O-])cc1`, the growth inhibition was 19.4% (inactive).

Take `N[C@@H]1CCCC[C@@H]1N.O=C([O-])CN(CP(=O)([O-])[O-])CP(=O)([O-])[O-].[Pt+2]`: the growth inhibition is 99.5% (active).

Consider `C/C=C(\C)CC/C=C/CO[Si](C)(C)C(C)(C)C`, for which the growth inhibition is 5.75% (inactive).

Take `CCOC(=O)c1cnc2cc3cccccc3n2c1=O`: the growth inhibition is 93.3% (active).

For `C(=N\NC1=NCCN1)/c1ccc(-c2cn3cc(/C=N/NC4=NCCN4)ccc3n2)cc1`, the growth inhibition is 99.4% (active).

Regarding `CC(CN(C)C)C(/C=C/c1ccc(F)cc1)=N\Nc1ccccc1` (centres undefined), the growth inhibition was 75.7% (active).

Regarding `O=C1C(Sc2ccc3ccccc3c2)=C(Sc2ccc3ccccc3c2)C(=O)c2ccccc21`, the growth inhibition is 96.8% (active).

As for `CC(O)c1cccnc1` (centres undefined), the growth inhibition was 66% (inactive).

Consider `Cc1cccc2nc3nc(Cl)c(Cl)nc3n12`, for which the growth inhibition is 90.8% (active).

On to `CSc1cc2c(cc1N)Cc1cc(F)ccc1-2`, for which the growth inhibition is 98.5% (active).

On to `CC(C)C1=CC23CCC4C(C)(C(=O)O)CCCC4(C)C2CC1c1c(O)ccc(O)c13` (centres undefined), for which the growth inhibition was 99% (active).

On to `C=CCNC(=S)N/N=C(\CCC)c1ccccn1`, for which the growth inhibition is 47.9% (inactive).

Regarding `C#CC(C)(C)OC(C)=O`, the growth inhibition is 76.6% (active).

In the case of `Cc1cc(N2C(=O)CSC2=S)c([N+](=O)[O-])cc1C`, the growth inhibition is 99.3% (active).

With `Cc1[nH]c(=O)[nH]c(=O)c1CN(C)Cc1cc(Cl)cc(Cl)c1O`, the growth inhibition was 77.5% (active).

On to `CCCCC(CC)C(O)C(=O)O` (centres undefined), for which the growth inhibition is 54.4% (inactive).

`CCOCCOc1ccc(OCCOCC)cc1`: the growth inhibition was 0.4% (inactive).

For the compound `O=C(O)c1ccc(C(=O)c2ccccc2C(=O)O)cc1`, the growth inhibition was 99.3% (active).

Turning to `CCCCCCCCCCCCCCNC(=O)CCC(NC(=O)c1ccc(N(C)Cc2cnc3nc(N)nc(N)c3n2)cc1)C(=O)NCCCCCCCCCCCCCC` (centres undefined), the growth inhibition is 20.8% (inactive).

In the case of `C=C1C(=O)C23OC2C1CCC(=O)C1(C)CC[C@H](OC(C)=O)C(C)(C)[C@H]1CC3O` (some centres undefined), the growth inhibition was 99% (active).

In the case of `CCCCCCCCCCC(NC(C)=O)(C(=O)OCC)C(=O)OCC`, the growth inhibition was 82.8% (active).

Turning to `ClC(Cl)(Cl)/C=C/c1cnc2ccccc2n1`, the growth inhibition was 30.2% (inactive).

Turning to `CCc1nc(N)nc(N)c1-c1ccc(N(C)Cc2ccccc2)c([N+](=O)[O-])c1`, the growth inhibition is 14.5% (inactive).

Regarding `O=C(COC(=O)C(c1ccccc1)c1ccccc1)c1ccc(Br)cc1`, the growth inhibition was 20.9% (inactive).

For the compound `OCCN1COc2cc3c(cc2C1)OCN(CCO)C3`, the growth inhibition was 16.2% (inactive).
